From publication PMC5540273 (PLoS ONE, 2017)

Experiments:
Details in all cases: concentration: 1 μM, replicates: in singlicate; n = 1
PAK6 = system: PAK6
PAK7 = system: PAK7
PCTK1 = system: T1, PCTK1
T1 construct: gene CDK16

PCTK2 = system: T2, PCTK2
T2 construct: gene CDK17

PCTK3 = system: T3, PCTK3
T3 construct: gene CDK18

PDGFRA = system: PDGFRA
PDGFRB = system: PDGFRB
PDPK1 = system: PDPK1
PFTAIRE2 = system: PFTAIRE2
PFTK1 = system: T4, PFTK1
T4 construct: gene CDK14

PHKG1 = system: PHKG1
PHKG2 = system: PHKG2
PIK3C2B = system: PIK3C2B
PIK3C2G = system: PIK3C2G
PIK3CA = system: PIK3CA
PIK3CB = system: PIK3CB
PIK3CD = system: PIK3CD
PIK3CG = system: PIK3CG
PIK4CB = system: T5, PIK4CB
T5 construct: gene PI4KB

PIKFYVE = system: PIKFYVE
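Note: KINOMEscan kinase panel screen.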

Row | SMILES | %Inh (PAK6) | %Inh (PAK7) | %Inh (PCTK1) | %Inh (PCTK2) | %Inh (PCTK3) | %Inh (PDGFRA) | %Inh (PDGFRB) | %Inh (PDPK1) | %Inh (PFTAIRE2) | %Inh (PFTK1) | %Inh (PHKG1) | %Inh (PHKG2) | %Inh (PIK3C2B) | %Inh (PIK3C2G) | %Inh (PIK3CA) | %Inh (PIK3CB) | %Inh (PIK3CD) | %Inh (PIK3CG) | %Inh (PIK4CB) | %Inh (PIKFYVE)
1 | Cc1ccccc1-n1cnc2c(N)ncnc21 [SKF-97510] | 12% | 0% | 0% | 0% | 0% | 0% | 0% | 6% | 0% | 0% | 0% | 10% | 0% | 10% | 0% | 0% | 0% | 0% | 0% | 0%
2 | COC(=O)c1c(-c2ccccc2)c2cc(OC)ccc2c(=O)n1Cc1ccccc1 | 3% | 5% | 0% | 4% | 9% | 70% | 99.5% | 0% | 10% | 6% | 7% | 31% | 0% | 0% | 3% | 14% | 5% | 0% | 0% | 13%
3 | Fc1cc(Cl)ccc1Nc1ccnc2cc(I)ccc12 [GW551191] | 0% | 0% | 4% | 0% | 0% | 9% | 88% | 0% | 9% | 4% | 0% | 0% | 0% | 0% | 0% | 0% | 0% | 0% | 0% | 0%
4 | COc1ccc(Nc2nccc(-c3cccc(NC(=O)c4cc5cc(F)ccc5[nH]4)c3)n2)cc1 [GSK1229782] | 11% | 51% | 1% | 18% | 7% | 33% | 61% | 21% | 30% | 24% | 19% | 0% | 0% | 0% | 0% | 0% | 0% | 2% | 0% | 6%
5 | Cc1ccc(C(=O)Nc2ccc(Nc3ccnc4cc(-c5ccccn5)ccc34)cc2O)cc1.Cl [GW440146] | 8% | 0% | 0% | 0% | 24% | 54% | 86% | 0% | 26% | 18% | 0% | 0% | 0% | 0% | 0% | 0% | 100% | 0% | 0% | 4%
6 | Cc1c(O)cccc1Nc1ccnc2ccc(C(F)(F)F)cc12.Cl [GW466413] | 0% | 0% | 0% | 0% | 0% | 0% | 5% | 0% | 0% | 0% | 3% | 0% | 18% | 48% | 0% | 0% | 25% | 0% | 3% | 11%
7 | Fc1cccc(COc2nnc(-c3ccc4c(c3)CCO4)o2)c1 | 38% | 17% | 8% | 6% | 0% | 28% | 0% | 0% | 7% | 2% | 0% | 0% | 0% | 0% | 0% | 14% | 17% | 7% | 0% | 24%
8 | CCCc1ccc(S(=O)(=O)NC2CCN(c3ccnc(Nc4ccc(F)cc4)n3)C2)cc1 (stereo not shown) [GSK1379715] | 0% | 0% | 0% | 0% | 19% | 0% | 16% | 82% | 0% | 1% | 0% | 0% | 0% | 0% | 0% | 0% | 34% | 0% | 0% | 0%
9 | CN1C(=O)C(Nc2ccc(Cl)c(C(=O)O)c2)=C(c2ccc(Cl)cc2)C1=O [SB-404290] | 0% | 10% | 0% | 6% | 0% | 27% | 0% | 0% | 11% | 0% | 0% | 0% | 34% | 20% | 7% | 0% | 0% | 23% | 16% | 13%
10 | COc1ccccc1-c1ccc2c(NC(=O)C3CC3)n[nH]c2n1 [SB-711239] | 54% | 4% | 1% | 0% | 27% | 0% | 0% | 13% | 9% | 2% | 1% | 0% | 0% | 45% | 0% | 25% | 23% | 0% | 0% | 17%
11 | CC(C)(C)c1ccc(C(=O)Nc2cn3cc(Cl)ccc3n2)cc1 | 0% | 27% | 0% | 0% | 0% | 12% | 71% | 0% | 0% | 0% | 0% | 0% | 0% | 0% | 0% | 0% | 0% | 0% | 0% | 4%
12 | Cn1cncc1-c1ccc2ncnc(Nc3ccc(OCc4ccccc4)cc3)c2c1 [GW320571] | 0% | 0% | 0% | 0% | 7% | 0% | 9% | 9% | 20% | 0% | 5% | 1% | 61% | 57% | 0% | 0% | 7% | 6% | 0% | 0%
13 | CC(=O)Nc1nc2cnc(Nc3cc(NC(=O)c4cccc(CCC#N)c4)ccc3C)nc2s1 | 19% | 0% | 9% | 6% | 8% | 94.3% | 100% | 4% | 0% | 12% | 0% | 8% | 9% | 78% | 2% | 0% | 0% | 8% | 0% | 0%
14 | COc1cc(Nc2nccc(N3CCC(NC(=O)Nc4cc(C)ccc4C)C3)n2)cc(OC)c1OC (stereo not shown) [GSK1379762] | 0% | 0% | 9% | 24% | 33% | 8% | 42% | 11% | 24% | 21% | 3% | 0% | 0% | 0% | 0% | 0% | 39% | 0% | 15% | 0%
